Experimental data taken from PubChem BioAssay (Tox21).
Records with an inconclusive call do not appear. Activity calls are given as the source filed them. Unless noted, calls follow the shape of the dose curve; as a rule, active = well fitted curve in the direction sought with a large enough effect in the repeat runs; inconclusive = weak or mixed curves; inactive = no such curve, though single readings can be large; an effect the other way counts as inactive or inconclusive.

What was measured:
[1] = biological target: Thyrotropin-releasing hormone receptor (Homo sapiens) (UniProt P34981); assay: qHTS assay to identify small molecule agonists of the thyrotropin-releasing hormone receptor (TRHR) signaling pathway (AID 1346891; calls by dose curve; also: series mostly up to about 58 µM)
Sequence of Thyrotropin-releasing hormone receptor (Homo sapiens) (P34981 whole entry, looked up): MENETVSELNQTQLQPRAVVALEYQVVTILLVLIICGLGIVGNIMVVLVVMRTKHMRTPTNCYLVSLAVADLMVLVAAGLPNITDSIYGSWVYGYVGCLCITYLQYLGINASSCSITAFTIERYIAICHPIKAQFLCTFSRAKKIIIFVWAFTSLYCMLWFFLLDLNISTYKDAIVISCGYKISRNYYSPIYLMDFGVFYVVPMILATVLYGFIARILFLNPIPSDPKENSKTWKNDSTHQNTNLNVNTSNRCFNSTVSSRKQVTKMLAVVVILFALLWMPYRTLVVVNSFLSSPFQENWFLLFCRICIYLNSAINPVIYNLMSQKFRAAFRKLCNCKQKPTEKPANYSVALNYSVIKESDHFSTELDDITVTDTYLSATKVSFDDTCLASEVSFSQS
How it was run: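 Screening of agonists relied on calcium signalling in HEK293 cells expressing human TRHR: dye loading 2 h at 37 °C preceded compound addition and a 3-min fluorescence time course.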

[2] = Human pregnane X receptor (PXR) small molecule agonists, qHTS cell viability counter screen (AID 1346977); also: nearly all actives have a fitted effect of over 50% in size
How it was run: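 Tox21 qHTS format; PXR-Luc HepG2, 2,000/well, charcoal-stripped FBS 5%. Cpd exposure 24hr. Read: CellTiter-Fluor fluorescence, multiplexed with luciferase.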

[3] = Caspase-3/7 induction in HepG2 cells by small molecules, qHTS assay (AID 1346978); also: nearly all actives have a fitted effect of over 15% in size
How it was run: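 Caspase-3/7 induction was measured by Caspase-Glo 3/7 luminescence (30 min, room temperature) after a 17 hr compound exposure of wild-type HepG2 cells seeded at 2,000 per well and pre-incubated 5 hr.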

[4] = Caspase-3/7 induction in CHO-K1 cells by small molecules, qHTS cell viability counter screen (AID 1346979); also: nearly all actives have a fitted effect of over 35% in size; also: potency is read from the fitted curve at half-maximal effect
How it was run: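 CellTiter-Fluor viability check, qHTS format: wild-type CHO-K1, 16hr compound treatment, 1hr reagent incubation, fluorescence read.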

[5] = Caspase-3/7 induction in CHO-K1 cells by small molecules, qHTS assay (AID 1346980); also: nearly all actives have a fitted effect of over 15% in size
How it was run: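 Luminescent Caspase-Glo 3/7 read (30min, room temperature) quantified apoptosis induction. Cells were wild-type CHO-K1, treated with compound for 17hr at 37 C and 5% CO2.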

[6] = Caspase-3/7 induction in HepG2 cells by small molecules, qHTS cell viability counter screen (AID 1346981); also: series mostly up to about 92 µM; nearly all actives have a fitted effect of over 30% in size
How it was run: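 Cell viability is measured as a cytotoxicity counter screen alongside the Caspase-Glo 3/7 readout in identical wells. Wild-type HepG2 cells are treated with test compounds for 16 hr at 37 C before CellTiter-Fluor addition and a 1-hr incubation.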

[7] = biological target: Nuclear receptor subfamily 1 group I member 2 (Homo sapiens) (UniProt O75469); assay: Human pregnane X receptor (PXR) small molecule agonists, qHTS assay (AID 1346982); also: nearly all actives have a fitted effect of over 35% in size; also: potency is read from the fitted curve at half-maximal effect
Sequence of Nuclear receptor subfamily 1 group I member 2 (Homo sapiens) (O75469 whole entry, looked up): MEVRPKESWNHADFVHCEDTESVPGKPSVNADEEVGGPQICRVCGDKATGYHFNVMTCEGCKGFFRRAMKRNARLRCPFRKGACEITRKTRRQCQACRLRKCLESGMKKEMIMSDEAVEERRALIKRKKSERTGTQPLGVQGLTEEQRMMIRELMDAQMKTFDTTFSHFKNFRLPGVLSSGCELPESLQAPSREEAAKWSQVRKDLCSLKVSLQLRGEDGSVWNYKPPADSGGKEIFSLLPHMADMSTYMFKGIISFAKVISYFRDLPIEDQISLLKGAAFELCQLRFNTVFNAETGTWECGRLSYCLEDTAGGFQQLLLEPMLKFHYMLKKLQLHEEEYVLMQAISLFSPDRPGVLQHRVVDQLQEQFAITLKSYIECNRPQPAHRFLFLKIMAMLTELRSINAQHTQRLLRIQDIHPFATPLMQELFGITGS
How it was run: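 Cells: HepG2 stably carrying PXR-Luc. Medium held 5% charcoal-stripped FBS. Compounds in DMSO added after 5 hr plating, incubated 24 hr, then luminescence quantified with ONE-Glo.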

[8] = biological target: Nuclear receptor subfamily 1 group I member 2 (Rattus norvegicus) (UniProt Q9R1A7); assay: Rat pregnane X receptor (rPXR) activation by small molecules, qHTS assay (AID 1346983); settings: rPXR luciferase reporter cells, One-Glo luminescence, 24 h; max activation: hits give high values; also: nearly all actives have a fitted effect of over 20% in size
Sequence of Nuclear receptor subfamily 1 group I member 2 (Rattus norvegicus) (Q9R1A7 whole entry, looked up): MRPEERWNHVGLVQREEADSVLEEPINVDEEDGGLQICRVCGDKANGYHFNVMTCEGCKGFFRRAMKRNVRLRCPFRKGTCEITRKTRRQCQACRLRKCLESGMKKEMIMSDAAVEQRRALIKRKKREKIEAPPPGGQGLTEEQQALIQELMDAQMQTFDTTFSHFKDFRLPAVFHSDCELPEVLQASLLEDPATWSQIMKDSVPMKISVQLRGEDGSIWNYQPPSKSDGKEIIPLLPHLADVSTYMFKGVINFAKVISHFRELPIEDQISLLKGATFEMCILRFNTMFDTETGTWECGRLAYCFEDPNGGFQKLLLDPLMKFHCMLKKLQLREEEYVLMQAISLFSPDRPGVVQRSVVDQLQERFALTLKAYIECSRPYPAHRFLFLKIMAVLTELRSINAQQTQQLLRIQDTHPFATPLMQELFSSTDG
How it was run: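 Luminescent readout (One-Glo luciferase, 30 min room temperature) followed 24 hr compound treatment at 37 C of rPXR cells plated 2,000 per well and preincubated 5hr; qHTS format with compounds delivered in DMSO.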

[9] = biological target: Nuclear receptor subfamily 1 group I member 2 (Homo sapiens) (UniProt O75469); assay: CYP3A4 induction through human pregnane X receptor (PXR) by small molecules, qHTS assay (AID 1346984); also: nearly all actives have a fitted effect of over 40% in size; also: potency is read from the fitted curve at half-maximal effect
How it was run: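 Quantitative HTS in DPX-2 cells, i.e. HepG2 transfected with PXR response element and CYP3A4-promoter luciferase. Compounds in DMSO incubated 24hr at 37C; then P450-Glo CYP3A4 substrate, 3uM final, 3hr; One-Glo luminescence.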

[10] = biological target: Nuclear receptor subfamily 1 group I member 2 (Homo sapiens) (UniProt O75469); assay: Human pregnane X receptor (PXR) activation by small molecules, qHTS assay (AID 1346985); also: nearly all actives have a fitted effect of over 40% in size
How it was run: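 DPX-2 cells (HepG2 co-transfected with a PXR response element and a CYP3A4-promoter luciferase construct) were seeded at 2,000 per well, rested 5 hr at 37C, then exposed to DMSO-dissolved compounds for 24 hr. Activation was read as luciferase luminescence.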
% is scaled to controls: 0 for no effect and ±100 for the full control effect.

CCOC(C)OCC
inactive: outcome [1] | Potency [2] | Potency [3] | Potency [4] | Potency [5] | Potency [6] | Potency [7] | max activation [8] -4.85% | Potency [9] | Potency [10]

CCCCCCCCCCCCCCCCC(=O)O
inactive: outcome [1] | Potency [2] | Potency [3] | Potency [4] | Potency [5] | Potency [6] | Potency [7]

CCC1=C(C)CN(C(=O)NCCc2ccc(S(=O)(=O)NC(=O)NC3CCC(C)CC3)cc2)C1=O (stereo unspecified)
inactive: outcome [1] | Potency [2] | Potency [3] | Potency [4] | Potency [5] | Potency [6] | Potency [7]

c1ccc(CCNc2nc(-c3ccccc3)cs2)cc1
active: Potency [7] 3.76 µM
inactive: outcome [1] | Potency [2] | Potency [3] | Potency [4] | Potency [5] | Potency [6]

CCCC(=O)OCc1ccccc1
inactive: outcome [1] | Potency [2] | Potency [3] | Potency [4] | Potency [5] | Potency [6] | Potency [7]

C[C@H](CN1CCCC1)C(=O)c1ccc(C(F)(F)F)cc1
inactive: outcome [1] | Potency [2] | Potency [3] | Potency [4] | Potency [5] | Potency [6]
active: Potency [7] 26.6 µM

C[Si](C)(C)O[Si](C)(C)O[Si](C)(C)C
inactive: outcome [1] | Potency [2] | Potency [3] | Potency [4] | Potency [5] | Potency [6] | Potency [7]

CCOc1ccccc1O
inactive: outcome [1] | Potency [2] | Potency [3] | Potency [4] | Potency [5] | Potency [6] | Potency [7]

C=CC(O)CCCCC (stereo unspecified)
inactive: outcome [1] | Potency [2] | Potency [3] | Potency [4] | Potency [5] | Potency [6] | Potency [7]

CCCCCCCCCC(C)C=O (stereo unspecified)
active: Potency [7] 48.6 µM
inactive: outcome [1] | Potency [2] | Potency [3] | Potency [4] | Potency [5] | Potency [6]

Cc1c(-c2cccnc2)c2ccccc2n1CCCCC(=O)O
inactive: outcome [1] | Potency [2] | Potency [3] | Potency [4] | Potency [5] | Potency [6] | Potency [7]

O=C(O)COCC(=O)O
inactive: outcome [1] | Potency [2] | Potency [3] | Potency [4] | Potency [5] | Potency [6] | Potency [7]

CC(C)(C)NCC(O)COc1ccc(NC(=O)NC2CCCCC2)cc1 (stereo unspecified)
inactive: outcome [1] | Potency [2] | Potency [3] | Potency [4] | Potency [5] | Potency [6] | Potency [7] | max activation [8] 0.0743% | Potency [9]

FC(F)(Cl)C(F)(Cl)Cl
inactive: outcome [1] | Potency [2] | Potency [3] | Potency [4] | Potency [5] | Potency [6] | Potency [7]

Sc1nc(S)nc(S)n1
inactive: outcome [1] | Potency [2] | Potency [3] | Potency [4] | Potency [5] | Potency [6] | Potency [7]

C[C@@H](O)[C@H]1C(=O)N2C(C(=O)O)=C(S[C@@H]3CN[C@H](CNS(N)(=O)=O)C3)[C@H](C)[C@H]12
inactive: outcome [1] | Potency [2] | Potency [3] | Potency [4] | Potency [5] | Potency [6] | max activation [8] -2.11% | Potency [9] | Potency [10]
active: Potency [7] 18.8 µM

COc1ccc(/C=C/S(=O)(=O)NC(=O)c2ccc(C)cc2Cl)cc1
active: Potency [7] 27.3 µM
inactive: outcome [1] | Potency [2] | Potency [3] | Potency [4] | Potency [5] | Potency [6]

O=C(Cl)c1cc(Cl)cc(Cl)c1
inactive: outcome [1] | Potency [2] | Potency [3] | Potency [4] | Potency [5] | Potency [6] | Potency [7]

CCCCOc1ccc(N)cc1
inactive: outcome [1] | Potency [2] | Potency [3] | Potency [4] | Potency [5] | Potency [6]
active: Potency [7] 54.5 µM

CC1=C(C)C(=O)C(C(CCCCCC(=O)O)c2ccccc2)=C(C)C1=O (stereo unspecified)
inactive: outcome [1] | Potency [2] | Potency [3] | Potency [5] | Potency [6] | Potency [7] | max activation [8] -6.02% | Potency [10]
active: Potency [4] 26.6 µM | Potency [9] 10 µM

Clc1cccc(C(c2ccc3nc[nH]c3c2)n2ccnc2)c1 (stereo unspecified)
inactive: outcome [1] | Potency [2] | Potency [3] | Potency [4] | Potency [5] | Potency [6] | Potency [7] | Potency [9]

CC(C(=O)O)c1ccc2c(c1)Cc1cccnc1O2 (stereo unspecified)
inactive: outcome [1] | Potency [2] | Potency [3] | Potency [4] | Potency [5] | Potency [6] | max activation [8] -0.373%

OCC(O)c1ccccc1 (stereo unspecified)
inactive: outcome [1] | Potency [2] | Potency [3] | Potency [4] | Potency [6] | Potency [7]

C[C@H]1C[C@H]2[C@@H]3CCC4=CC(=O)C=C[C@]4(C)[C@@]3(F)[C@@H](O)C[C@]2(C)[C@@]1(O)C(=O)COP(=O)(O)O
inactive: outcome [1] | Potency [2] | Potency [3] | Potency [5] | Potency [6]

CCCC1CCOC(C)S1 (stereo unspecified)
inactive: outcome [1] | Potency [2] | Potency [3] | Potency [4] | Potency [6] | Potency [7]

CC(C)Oc1ccccc1O
inactive: outcome [1] | Potency [2] | Potency [3] | Potency [5] | Potency [6] | Potency [7]

O=c1c2ccccc2oc2ccccc12
inactive: outcome [1] | Potency [2] | Potency [3] | Potency [5] | Potency [6] | Potency [7]

c1ccc(-c2ccc(-c3ccccc3)cc2)cc1
active: Potency [7] 1.77 µM
inactive: activation [1] 0.249% [at 11.8 µM] | activity change, negative = cytotoxicity [2] 0.816% [at 19 µM] | caspase activation [3] -3.46% [at 19 µM] | activity change, negative = cytotoxicity [4] 11.6% [at 19 µM] | activity change, negative = cytotoxicity [6] 6.27% [at 19 µM]
